# Measured values: the supplement of paper PMC3334620
# Over roughly 33,000 sequences, “E-score (-0.5 to 0.5)” has its median near -0.021; the highest 2% begin near 0.32. The entries come from a sample that favours the highest values as a whole.
# Target: T1, Zap1 (UniProt P47043)
# T1 sequence: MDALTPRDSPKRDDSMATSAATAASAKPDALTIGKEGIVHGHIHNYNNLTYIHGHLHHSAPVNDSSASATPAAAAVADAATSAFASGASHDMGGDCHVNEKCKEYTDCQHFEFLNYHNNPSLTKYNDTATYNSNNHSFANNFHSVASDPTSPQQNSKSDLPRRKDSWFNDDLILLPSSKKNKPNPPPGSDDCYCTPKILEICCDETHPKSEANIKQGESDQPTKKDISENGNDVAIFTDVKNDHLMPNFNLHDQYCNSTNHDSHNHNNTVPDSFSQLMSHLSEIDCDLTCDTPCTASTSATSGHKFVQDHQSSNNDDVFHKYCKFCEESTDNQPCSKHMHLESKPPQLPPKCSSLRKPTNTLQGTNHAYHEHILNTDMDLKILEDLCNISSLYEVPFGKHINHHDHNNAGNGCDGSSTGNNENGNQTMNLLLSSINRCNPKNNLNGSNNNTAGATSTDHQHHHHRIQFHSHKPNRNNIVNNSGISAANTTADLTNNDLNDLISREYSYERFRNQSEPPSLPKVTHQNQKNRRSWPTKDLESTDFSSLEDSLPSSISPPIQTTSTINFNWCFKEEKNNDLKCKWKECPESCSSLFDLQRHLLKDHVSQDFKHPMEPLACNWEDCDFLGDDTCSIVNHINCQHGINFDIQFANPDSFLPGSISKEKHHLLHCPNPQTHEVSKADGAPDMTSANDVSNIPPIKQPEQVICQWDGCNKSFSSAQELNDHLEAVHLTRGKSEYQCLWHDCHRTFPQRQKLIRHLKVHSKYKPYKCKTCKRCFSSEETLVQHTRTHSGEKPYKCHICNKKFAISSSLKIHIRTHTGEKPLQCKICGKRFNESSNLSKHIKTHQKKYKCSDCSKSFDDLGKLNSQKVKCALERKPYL
# Assay: PBM E-score (8-mer binding enrichment) (E-score (-0.5 to 0.5)); higher = stronger / more preferred TF binding
# Details: protein concentration: 200 nM; construct: GST-full length
# Description: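 Universal 'all 10-mer' protein binding microarrays (Agilent AMADID 015681) probed with GST-tagged S. cerevisiae TFs (full-length or DBD) made by in vitro transcription/translation (PURExpress), about 100-200 nM. Bound TF was detected with fluorescent anti-GST. Each ungapped 8-mer (which stands for itself and its reverse complement) is scored by the PBM enrichment score (E-score), a modified Wilcoxon-Mann-Whitney statistic from -0.5 to +0.5, computed with the Universal PBM Analysis Suite. Scale: above 0.35 generally sequence-specific binding.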
row,Sequence,PBM E-score
1,AAGGTATG,0.226
2,AGTAACTA,0.219
3,TAACTAGA,0.227
4,AAAACCGT,0.173
5,GCAGTAAA,0.104
6,ACAGGGGG,-0.225
7,GTCTGGTA,0.146
8,TAAGACTA,-0.0191
9,AGAACCTA,0.0497
10,GGTGGTCA,0.341
11,ATACAATG,0.0742
12,ACTATGAT,-0.00467
13,GTAACCAA,0.417
14,GAGGTCAC,0.392
15,ACGTTACA,-0.0394
16,ACCTGACT,0.143
17,AAACCTAC,0.194
18,CGGGTATC,0.252
19,ATTTAGCA,0.0848
20,CCACCCAA,-0.0177
21,ACCTTTCA,0.257
22,AAAATGTG,-0.0329

row,Sequence,PBM E-score
1,AGTGCACG,-0.151
2,TCTTGGAA,0.089
3,AATGAAGT,0.0905
4,CCAGGGTC,0.19
5,ACTACCCG,0.261
6,CCGGGTGA,0.218
7,AAGGGTCT,0.136
8,CGGCTGAC,-0.193
9,AATCAGCA,-0.0933
10,GAAACATC,-0.0445
11,CGGTACAG,0.12
12,CTGGTTAC,0.412
13,ACCTTAAA,0.247
14,ACTCGTGG,0.0689
15,CAACCTAA,0.203
16,CGTGACGC,-0.134
17,GACCCTGA,0.304
18,GAGGTTCA,0.254
19,ACTAACCT,0.318
20,ACGTTGGG,-0.01
21,TGCATCAA,0.122
22,CGCGGTTA,0.452

row,Sequence,PBM E-score
1,GGAGGGAA,-0.213
2,AAGATGCG,-0.058
3,CCGAGCAC,-0.0385
4,AGTGCAAC,0.0909
5,AATCGTCG,-0.21
6,GGTTTACA,0.17
7,AGGTTAGG,0.348
8,TCAACCAA,0.118
9,GGAGGGGA,-0.0565
10,GCATTAGC,-0.151
11,AACCCTAC,0.357
12,ACTACCCC,0.215
13,AGGGTGGA,0.163
14,AAGGTCTG,0.15
15,AAGGTTAG,0.35
16,CGTTATAC,-0.00572
17,AGCATTTG,-0.00877
18,ACCCTCGG,0.329
19,GGTAATAA,0.338
20,ACCTCGAT,0.245
21,AGTAACCC,0.443
22,CACCTCGA,0.215

row,Sequence,PBM E-score
1,ATGGCCAC,0.185
2,AGGTCACC,0.37
3,AAGACCGC,0.0669
4,ATGGGTCC,0.263
5,CTAACCTC,0.305
6,CCCTCTGA,0.0399
7,CACGATCC,0.141
8,GAAAGGTA,0.363
9,AAAGGTAC,0.426
10,CCTCAATC,0.158
11,TCACCAGA,0.015
12,AAGACCAC,0.0451
13,AGGTTGCA,0.299
14,CGTTACGA,0.121
15,ATGGGTTA,0.455
16,CATGCGAC,0.014
17,AACCAGGT,0.201
18,CAAAGGTA,0.267
19,AAGACCCC,0.323
20,CGAGGTTC,0.22
21,GTTAGGAA,0.168
22,GGGTTTAC,0.316

row,Sequence,PBM E-score
1,GTACTGTA,0.0704
2,AAATGGAG,-0.132
3,CGTTAACA,0.00812
4,AGAGCAAG,-0.196
5,AGTACCAT,0.127
6,AACCGGGA,0.133
7,GGAGGTTA,0.36
8,GTGTTAAA,0.0467
9,TAAGCGCA,-0.0722
10,ACCCCGGC,0.119
11,ATATAACA,0.176
12,AAGAACTC,0.0396
13,GTGAGTCA,-0.0169
14,AGCGCATG,-0.227
15,GAAGGGAA,-0.194
16,GCAGGCAA,-0.144
17,TACCGGTA,0.355
18,GCGGGTCA,0.367
19,ATGGTTAC,0.471
20,AACAACCT,0.273
21,AGAACCTG,0.0538
22,AGGACATG,-0.0235
